“And” between values parts separate entries of the source, which are not always exact repeats. Equal entries are not always repeated. This is part of a sample that, as a whole, favours compounds with a hit. Of some 79,000 tested, about 15% had one in any assay. Rule as the data show it: active = growth inhibition above about 70%; inactive = the rest. Where a SMILES comes first, the peptide text is derived from it. The star is where a group is joined. Cbz = O=C(OCc1ccccc1)*
How the values were obtained:
[1] = NCI Yeast Anticancer Drug Screen. Data for the rad50 strain (AID 155);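 also: 0% = growth of vehicle-only cultures of the same strain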; conditions: S. cerevisiae rad50 strain growth inhibition, stronger effect = higher value; at 50.0 µM unless noted
Summary of the method: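 Yeast carrying a defined DNA repair defect were exposed to test compounds, and growth was compared with vehicle-treated controls to give percent inhibition.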

[2] = NCI Yeast Anticancer Drug Screen. Data for the mec2-1 strain (AID 157); conditions: S. cerevisiae mec2-1 strain, stronger effect = higher value; at 50.0 µM unless noted
Summary of the method: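 Readout is yeast growth inhibition, normalised to vehicle-treated controls, in the mec2-1 strain exposed to compound.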

[3] = NCI Yeast Anticancer Drug Screen. Data for the sgs1 mgt1 strain (AID 161);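 also: 0% = growth of cultures given vehicle only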; conditions: S. cerevisiae sgs1 mgt1 strain, stronger effect = higher value; at 50.0 µM unless noted
Summary of the method: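 Growth of a repair-deficient yeast mutant was monitored after compound treatment and expressed as inhibition relative to vehicle-treated cultures.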

[4] = NCI Yeast Anticancer Drug Screen. Data for the cln2 rad14 strain (AID 165);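 also: 0% = growth equal to vehicle treated cultures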; conditions: S. cerevisiae cln2 rad14 strain, stronger effect = higher value; at 50.0 µM unless noted
Summary of the method: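 Relative to vehicle controls, growth inhibition of compound-treated cln2 rad14 yeast was recorded.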

[5] = NCI Yeast Anticancer Drug Screen. Data for the bub3 strain (AID 167); conditions: S. cerevisiae bub3 mutant strain, stronger effect = higher value; at 50.0 µM unless noted
Summary of the method: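 Compounds were applied to a genetically altered yeast strain carrying a cell-cycle control defect. Growth inhibition was scored against vehicle-treated controls.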

[6] = NCI Yeast Anticancer Drug Screen. Data for the mlh1 rad18 strain (AID 175); conditions: S. cerevisiae mlh1 rad18 strain growth inhibition, stronger effect = higher value; at 50.0 µM unless noted
Summary of the method: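 Test agents were incubated with a yeast strain of defined genotype (DNA damage repair defect). Inhibition of growth was derived by comparison with vehicle-exposed cultures.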

Measured: growth inhibition

COc1cc(CCC(NC(C)=O)c2cccc(O)c(=O)c2)cc(OC)c1OC (stereo not drawn)
inactive: [1] -10.2% | [2] -4.6% | [3] 17.2% | [4] -33.5% | [5] -3.35% | [6] 8.1%

COC(=O)C(CC(C)C)NC(=O)C(CC(N)=O)NC(=O)C(NC(=O)OCc1ccccc1)C(C)C (stereo not drawn) (Cbz-Val-Asn-Leu-OMe; configuration not given here)
inactive: [1] 38.1% | [2] 24.5% | [3] 8.9% | [4] 14.7% | [5] 9.3% | [6] 36.5%

COc1cccc(N2C(=O)C3c4[nH]c5ccccc5c4C4c5ccccc5CCC4C3C2=O)c1 (stereo not drawn)
inactive: [1] -0.1% | [2] 4.4% | [3] 5.05% | [4] 2.95% | [5] -0.6% | [6] 20.9%

COc1cc(OC)c(C2SCC(=O)N2c2nnc(C(F)(F)F)s2)cc1OC (stereo not drawn)
inactive: [1] 9.9% | [2] 13.8% | [3] 5.15% | [4] 3.75% | [5] 25.9% | [6] 6.8%

c1ccc(Nc2ccccc2)cc1 (tested in a mixture with another compound)
inactive: [1] 3.1% | [2] 20.2% | [3] 1.95% | [4] 1.6% | [5] 38.7% | [6] 9.8%

NC(=O)C(=CN1C(=O)CC(=O)NC1=S)C(N)=O
inactive: [1] -29.8% | [2] -34% | [3] -11.6% | [4] -13.8% | [5] -26.6% | [6] 13.5%

NC(=O)c1ncc(Cl)cc1Cl
inactive: [1] 21.1% | [2] 2.5% | [3] 14.3% | [4] 5.8% | [5] 0.55% | [6] 25.1%

O=S(=O)(c1ccc(Cl)cc1)S(=O)(=O)c1ccc(Cl)cc1
inactive: [1] 18.8% | [2] 8.5% | [3] 8.6% | [4] -18.4% | [5] 4.5% | [6] 10.4%

CC(C)NC(=O)OCc1c(COC(=O)NC(C)C)c(-c2ccc(F)cc2F)n2c1CCC2
inactive: [1] 12% | [2] 4% | [3] 10% | [4] 8.6% | [5] -13.6% | [6] -12.7%

COC(=O)c1ccccc1OC
inactive: [1] 20.1% | [2] 15.8% | [3] -2.2% | [4] 6.75% | [5] -2.05% | [6] 3.1%

CC(C)(C)COB(OCC(C)(C)C)OCC(C)(C)C
inactive: [1] -2.8% | [2] -13.2% | [3] 3.55% | [4] -29.1% | [5] -9.55% | [6] -15.2%

CCOC(=O)CN(c1ccccc1)c1nc(=[N+](C)C)ss1
inactive: [1] 7.05% | [2] 0.65% | [3] 6.8% | [4] 2.55% | [5] 1.35% | [6] 22.9%

O=C(CSc1nc(-c2ccccc2)c(-c2ccccc2)[nH]1)N/N=C/c1ccc(O)cc1
inactive: [1] -8.15% | [2] -3.2% | [3] -12.2% | [4] -21.9% | [5] 5.6% | [6] -25.6%

S=C(c1ccco1)N1CCOCC1
inactive: [1] 14.8% | [2] 12% | [3] 25.1% | [4] 12.7% | [5] 16.2% | [6] 10.8%

O=C1c2scc(-c3ccc(F)cc3)c2-n2cccc21
inactive: [1] 7.8% | [2] 12.5% | [3] 7.6% | [4] 3.7% | [5] 8.65% | [6] 24.1%

CC(C)Cc1c(C#N)c(C#N)c(N)n1Cc1ccccc1
inactive: [1] 3.05% | [2] 11.4% | [3] -29% | [4] -12% | [5] -22.1% | [6] -36.4%

COc1cc(O)c(C/C=C/c2ccccc2)cc1O
inactive: [1] 49.6% | [2] 21.4% | [3] 27.6% | [4] -12.3% | [5] 29.1% | [6] 64.9%

Cc1nn(C(C)C(=O)N(C)C)c(Br)c1Br (stereo not drawn)
inactive: [1] 2.05% | [2] 4.7% | [3] 0.75% | [4] -30.4% | [5] -25.7% | [6] 3.15%

Cc1cc(=O)c2c(o1)C(=O)c1occc1C2=O
inactive: [1] -9.5% | [2] -34.5% | [3] -3.9% | [4] 5.85% | [5] -6.1% | [6] -13%

CN(C)C(=O)NCCN(CCNC(=O)N(C)C)C(=O)N(C)C
inactive: [1] -1.7% | [2] 13.2% | [3] -0.9% | [4] -28.3% | [5] -18.8% | [6] -4.15%

N#CC1C(c2ccc(Cl)cc2)C(C(N)=O)C(=O)NC1(O)c1ccccc1 (stereo not drawn)
inactive: [1] -1.45% | [2] -5.4% | [3] 8.45% | [4] 8.95% | [5] 4.15% | [6] 15.6%

O=C(CCl)NNC1=Nc2ccc(Cl)cc2SC1
inactive: [1] -2.2% | [2] -3.65% | [3] 8.55% | [4] 0.6% | [5] 5.8% | [6] 11.2%

O=C(OCc1ccccc1CN1CCCCC1)c1cccc(Cl)c1
inactive: [1] -2.85% | [2] -7.7% | [3] -6.3% | [4] -10.3% | [5] 7.35% | [6] 2.3%

O=[N+]([O-])C(c1ccccc1)C(c1ccccc1)C(c1ccccc1)[N+](=O)[O-] (stereo not drawn)
inactive: [1] 4.25% | [2] 6.05% | [3] 5.6% | [4] 23.2% | [5] 22.6% | [6] 10%

Oc1ccc(/C=C\c2cnccn2)cc1
inactive: [1] 27.6% | [2] 7.3% | [3] 0.45% | [4] 5.55% | [5] 30.8% | [6] 7.6%

CCCCCCCCCCCCCCCCCCOc1ccccn1
inactive: [1] -9.8% | [2] -32.1% | [3] -9.75% | [4] 2.55% | [5] -17.9% | [6] 3.25%

CCCCCCC1(C)NC(=O)NC1=O (stereo not drawn)
inactive: [1] -20.2% | [2] -11.8% | [3] -2.15% | [4] -77.1% | [5] 6.3% | [6] -8.3%

CCN(CC)C(=O)/C=C/c1ccccc1
inactive: [1] -54.9% | [2] -28.6% | [3] -6.05% | [4] -33.2% | [5] 1.7% | [6] -14.8%

O=C(N1CCN(C(=O)S(=O)(=O)c2ccccc2)CC1)S(=O)(=O)c1ccccc1
inactive: [1] 29.9% | [2] -16.9% | [3] 19.8% | [4] 20.1% | [5] 1.85% | [6] -3.55%

CCCCCCCCCCCCCCCCCC(=O)N/N=C\c1c(O)ccc2ccccc12
inactive: [1] 21.4% | [2] 11.7% | [3] 4.85% | [4] 2.15% | [5] -10.1% | [6] 20.2%

NC(=O)CSc1c2cc(O)ccc2nc2ccc(O)cc12
inactive: [1] -17.8% | [2] -6.95% | [3] -12.6% | [4] 37.5% | [5] -19.4% | [6] 26.7%

Nc1ncc2c(=O)[nH][nH]c(=O)c2n1
inactive: [1] 34.9% | [2] 31.6% | [3] 16.6% | [4] 12.4% | [5] 3.4% | [6] -5.5%

CC1(C)OC1CS(=O)c1ccccc1 (stereo not drawn)
inactive: [1] -6.1% | [2] -5.4% | [3] -14.5% | [4] -17.4% | [5] 5.5% | [6] -42.8%

O=C(c1ccccc1)C(Oc1ccccc1)c1ccccc1 (stereo not drawn)
inactive: [1] 39.5% | [2] 19.2% | [3] 37.8% | [4] 36% | [5] 6.9% | [6] 60%

C#CCOC(=O)Nc1ccccc1
inactive: [1] 21.6% and 1.85% | [2] 12.7% and -1.2% | [3] -8.7% and -8.65% | [4] -72.2% and -54.2% | [5] -1.1% and -10.6% | [6] 5.55% and -0.8%

CCC1NC(=O)C1NC(=O)OC (stereo not drawn)
inactive: [1] 23.6% | [2] -1.15% | [3] 22.6% | [4] 0.55% | [5] 12.6% | [6] 22.8%

Cc1ccc(C2=Nc3ccccc3NC(=O)C2)cc1
inactive: [1] -2.6% | [2] -20.1% | [3] -12.6% | [4] 22.2% | [5] -7.35% | [6] -17.9%

O=c1c2cccnc2nc2ccc3c[nH][nH]c3c12
inactive: [1] -23.8% | [2] -24.6% | [3] -0.55% | [4] -14.6% | [5] -18.3% | [6] 8.65%

— PubChem BioAssay (NCI)
